Out of some 17,000 compounds screened, about 75 (0.4%) were called active.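 The calls were made as follows: active = compounds whose four printed spots each glow above background more than chance allows, each with a p-value under 7%; inactive = the rest.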 Only a selection was taken, and actives are over-represented in it overall.
These compounds were tested on mutant tumor protein p53 (GST-tagged), Homo sapiens (assay: binders of human mutant p53, primary screen, biochemical, small molecule microarray, anti-GST fluorescence (AID 624136)). Settings: small molecule microarray binding.

outcome, inactive:
C[C@@H]1CN([C@H](C)CO)C(=O)c2cccc(NC(=O)Nc3ccc(F)cc3)c2O[C@@H]1CN(C)Cc1ccc(C(F)(F)F)cc1, O=C(NCc1cccnc1)c1cnn2c(C(F)F)cc(-c3ccccc3)nc12, CNC[C@H]1OCCCC[C@@H](C)Oc2ccc(NC(=O)c3ccncc3)cc2C(=O)N([C@H](C)CO)C[C@H]1C, Cn1nnc2cc(C(=O)N(CCO)c3ccccc3)ccc21, C[C@@H]1CN([C@@H](C)CO)C(=O)Cc2cc(NC(=O)Cc3cn(C)c4ccccc34)ccc2O[C@H]1CN(C)Cc1ccc(C(=O)O)cc1, Cc1noc(C)c1S(=O)(=O)Nc1cccc2c1O[C@H](CN(C)Cc1ccc(C(F)(F)F)cc1)[C@H](C)CN([C@@H](C)CO)C2=O, CC(=O)Nc1ccccc1-c1cn(CC(=O)N2CCOCC2)nn1, CCCN(C)C[C@@H]1OCCCC[C@H](C)Oc2ccc(NS(=O)(=O)c3ccc(C)cc3)cc2C(=O)N([C@H](C)CO)C[C@@H]1C, Cc1noc(C)c1NC(=O)Nc1ccc2c(c1)C(=O)N([C@@H](C)CO)C[C@H](C)[C@@H](CN(C)C)O2, C[C@@H]1CN([C@@H](C)CO)C(=O)c2cc(N(C)C)ccc2O[C@@H](C)CCCCO[C@@H]1CN(C)C(=O)CCC(F)(F)F, CC(C)NC(=O)Nc1ccc2c(c1)C(=O)N([C@H](C)CO)C[C@H](C)[C@@H](CN(C)C(=O)CCCN(C)C)OCCCC[C@@H](C)O2, Cc1noc(C)c1S(=O)(=O)Nc1ccc2c(c1)CC(=O)N([C@@H](C)CO)C[C@H](C)[C@H](CN(C)C(=O)Nc1ccccc1)O2, CC(C)NC(=O)N(C)C[C@@H]1OCCCC[C@@H](C)Oc2ccc(NC(=O)CCCN(C)C)cc2C(=O)N([C@@H](C)CO)C[C@@H]1C, COc1ccc(S(=O)(=O)Nc2ccc3c(c2)C(=O)N([C@@H](C)CO)C[C@@H](C)[C@H](CN(C)S(=O)(=O)c2cccs2)O3)cc1, COc1ccc(NC(=O)N(C)C[C@H]2Oc3ccc(NS(=O)(=O)c4ccc(C)cc4)cc3C(=O)N([C@@H](C)CO)C[C@H]2C)cc1, COc1ccc(C(=O)CCC(=O)Nc2cccnc2)c(OC)c1, C[C@H](CO)N1C[C@H](C)[C@H](CN(C)S(=O)(=O)c2cccs2)OCCCC[C@H](C)Oc2ccc(NC(=O)CCCN(C)C)cc2C1=O, CCOC(=O)c1c(CN2CCOCC2)nc2c3ccccc3ccn12, CS(=O)(=O)N(CC(=O)Nc1ccc(F)c(F)c1)c1ccccc1F, COC(=O)c1ccccc1NC(=O)Cc1coc2cc(C)cc(C)c12, COc1ccc(-c2nnc(SCC(=O)Nc3c(C)n[nH]c3C)n2-c2ccccc2)cc1OC, C[C@H]1CN([C@@H](C)CO)C(=O)Cc2cc(NC(=O)c3ccncc3)ccc2O[C@@H]1CN(C)C(=O)Nc1ccccc1, C[C@@H]1CCCCO[C@H](CN(C)Cc2ccc3c(c2)OCO3)[C@@H](C)CN([C@H](C)CO)C(=O)c2cc(N(C)C)ccc2O1, O=C1N(CCS(=O)(=O)c2ccccc2)Cc2ccccc2[C@H]2OC(c3ccc(OCCCO)cc3)=N[C@@]12CCS(=O)(=O)c1ccccc1, C[C@H](CO)N1C[C@H](C)[C@H](CN(C)C(=O)Nc2ccc(F)cc2)Oc2ccc(NC(=O)Cc3cn(C)c4ccccc34)cc2CC1=O, C[C@H](CO)N1C[C@H](C)[C@H](CN(C)S(=O)(=O)c2ccc(Cl)cc2)Oc2c(NS(C)(=O)=O)cccc2C1=O, C[C@@H]1CN([C@@H](C)CO)C(=O)c2cc(NC(=O)Cc3ccccc3)ccc2O[C@H]1CN(C)CC1CC1, C[C@H]1CN([C@@H](C)CO)C(=O)c2cc(NC(=O)NC3CCCCC3)ccc2O[C@@H]1CN(C)C(=O)Nc1cccc2ccccc12, COc1ccccc1-c1nnc(SCC(=O)Nc2ccccc2)o1, C[C@@H]1CN([C@H](C)CO)C(=O)c2cc(NS(=O)(=O)c3ccccc3)ccc2O[C@@H](C)CCCCO[C@H]1CN(C)C(=O)C1CCCCC1, Cc1ccc(S(=O)(=O)N(C)CC(=O)Nc2ccc(C#N)cc2)cc1, C[C@H]1CN([C@@H](C)CO)C(=O)c2cccc(NC(=O)Nc3cccc4ccccc34)c2O[C@@H]1CN(C)C(=O)NC1CCCCC1, C[C@H](CO)N1C[C@H](C)[C@H](CN(C)S(=O)(=O)c2cccs2)Oc2c(NS(=O)(=O)c3ccc(Cl)cc3)cccc2C1=O, O=C(C1=C[C@H](c2csc3ccccc23)C[C@H](OCc2ccc(CO)cc2)O1)N1CCCCC1, C[C@@H]1CN([C@H](C)CO)C(=O)Cc2cc(NC(=O)Nc3ccc(F)cc3)ccc2O[C@@H]1CN(C)Cc1ccc2c(c1)OCO2, C[C@@H]1CN([C@@H](C)CO)C(=O)Cc2cc(NS(=O)(=O)c3ccc(Cl)cc3)ccc2O[C@H]1CN(C)CC1CCCCC1, CNC[C@@H]1Oc2ncc(-c3ccc(F)cc3)cc2C(=O)N([C@H](C)CO)C[C@@H]1C, CCNc1nc(NCC)nc(OCC#N)n1, CO[C@@H]1[C@@H](OC(N)=O)[C@@H](O)C(Oc2ccc3c(O)c(NC(=O)c4ccc(O)c(CC=C(C)C)c4)c(=O)oc3c2C)OC1(C)C (stereo partly specified), COc1ccc2ncnc(NCc3ccc4c(c3)OCO4)c2c1, COc1ccc(S(=O)(=O)Nc2ccc3c(c2)CC(=O)N([C@H](C)CO)C[C@H](C)[C@H](CN(C)Cc2ccc(C(F)(F)F)cc2)O3)cc1, C[C@H]1CN([C@@H](C)CO)C(=O)Cc2cc(NC(=O)NC3CCCCC3)ccc2O[C@H]1CN(C)S(=O)(=O)c1cccs1, COc1ccc(CN(C)C[C@H]2Oc3c(NC(=O)c4cnccn4)cccc3C(=O)N([C@H](C)CO)C[C@@H]2C)cc1, COc1cc(CCC(=O)O)oc(=O)c1, C[C@H](CO)N1C[C@H](C)[C@@H](CN(C)C(=O)Nc2ccc3c(c2)OCO3)Oc2ccc(NS(=O)(=O)c3ccc(Cl)cc3)cc2C1=O, Cc1ccccc1-c1nnc(SCC(=O)Nc2ccc(S(N)(=O)=O)cc2)n1C, CC(C)(C)c1cn2c3ccccc3nc2n1CCN1CCOCC1, CNC[C@H]1Oc2ccc(NS(=O)(=O)c3ccccc3)cc2CC(=O)N([C@H](C)CO)C[C@@H]1C, CC(C)NC(=O)Nc1ccc2c(c1)C(=O)N([C@@H](C)CO)C[C@@H](C)[C@H](CN(C)C)OCCCC[C@H](C)O2, NC(CC(=O)Nc1ccc(Cl)cc1)C(=O)O (stereo unspecified), C[C@@H]1CN([C@@H](C)CO)C(=O)c2cccc(NC(=O)c3ccncc3)c2O[C@@H]1CN(C)CC1CC1, C[C@@H]1CN([C@@H](C)CO)C(=O)c2cccc(NS(=O)(=O)c3cn(C)cn3)c2O[C@@H]1CN(C)Cc1ccc(Cl)c(Cl)c1, COc1ccc(CN(C)C[C@H]2Oc3c(NC(=O)C4CCCCC4)cccc3C(=O)N([C@@H](C)CO)C[C@H]2C)cc1, CC(=O)Nc1ccc(NC(=O)CN(c2ccc(I)cc2)S(C)(=O)=O)cc1, CN(CCc1ccccn1)S(=O)(=O)c1ccc2c3c(cccc13)C(=O)N2, CNC[C@@H]1OCCCC[C@@H](C)Oc2ccc(NS(C)(=O)=O)cc2C(=O)N([C@H](C)CO)C[C@@H]1C, CCN1CCOC(CC(=O)Nc2ccc3c(c2)OCCO3)C1=O (stereo unspecified), C[C@@H]1CN([C@H](C)CO)C(=O)c2cc(NC(=O)Cn3cnnn3)ccc2O[C@@H]1CN(C)CC1CC1, C[C@@H]1CN([C@@H](C)CO)C(=O)c2cc(NS(=O)(=O)c3ccccc3)ccc2O[C@@H](C)CCCCO[C@@H]1CN(C)S(=O)(=O)c1cccs1, O=C(Cn1cnc([N+](=O)[O-])n1)Nc1c(Cl)cccc1Cl, COc1ccc(CN(C)C[C@H]2Oc3c(NS(=O)(=O)c4ccc(Cl)cc4)cccc3C(=O)N([C@H](C)CO)C[C@H]2C)cc1, Cn1c(COc2ccccc2)nnc1SCc1nc2ccccc2c(=O)[nH]1, Cc1noc(C)c1NC(=O)N(C)C[C@H]1Oc2c(NC(=O)c3nc4ccccc4s3)cccc2C(=O)N([C@@H](C)CO)C[C@@H]1C, COc1ccc(CN(C)C[C@H]2Oc3c(NC(=O)NC4CCCCC4)cccc3C(=O)N([C@@H](C)CO)C[C@@H]2C)cc1, Cc1noc(C)c1NC(=O)N(C)C[C@@H]1OCCCC[C@@H](C)Oc2ccc(NC(=O)C3CCCCC3)cc2C(=O)N([C@H](C)CO)C[C@@H]1C, CC1(C)C[C@H](O)C[C@@]2(C)[C@H]1[C@H](O)C=C1COC(=O)[C@@]12O, C[C@@H]1CN([C@H](C)CO)C(=O)c2cccc(NC(=O)Nc3cccc4ccccc34)c2O[C@@H]1CN(C)C(=O)Nc1ccc(F)cc1, C[C@@H]1CC[C@]2(C(=O)O)CC[C@]3(C)C(=CCC4[C@@]5(C)CC[C@H](O)[C@](C)(C(=O)O)C5CC[C@]43C)C2[C@]1(C)O (stereo partly specified), C[C@H]1CN([C@@H](C)CO)C(=O)c2cccc(NC(=O)Nc3ccccc3)c2O[C@@H]1CN(C)S(C)(=O)=O, COc1ccc(CN(C)C[C@H]2Oc3c(NC(=O)c4ccncc4)cccc3C(=O)N([C@H](C)CO)C[C@@H]2C)cc1, Cc1cc(C(=O)Nc2cccc3c2O[C@@H](CN(C)Cc2ccc(C(=O)O)cc2)[C@H](C)CN([C@@H](C)CO)C3=O)n(C)n1

— PubChem BioAssay AID624136 (Broad Institute, 2012)
